This passage reports growth results from PubChem BioAssay (NCI).

Among the test systems are T-47D breast; BT-549 breast; MDA-MB-435 melanoma; SW-620 colon; MCF7 breast; HCT-116 colon; KM12 colon; HCC-2998 colon.
Holding throughout (assay): NCI-60 one-dose screen, 48 h (100 = growth as untreated, 0 = no growth, -100 = all killed)
Conditions in all cases: 10 µM unless noted

The panel holds about 83,000 compounds, 20% with a hit somewhere; the sample as a whole holds those more often.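 A percent growth of 40 corresponds to 60% growth inhibition; 0 means no net growth; -100 means all cells died. Active threshold: below 10.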 A number with no mark means an inactive call. The source made the active and inactive calls.

Take `CC(C)(C)OC(=O)N1Cc2cc3ccccc3nc2C1CO` (centres undefined): the growth in the assay with T-47D breast is 103%; with BT-549 breast, 85%; with MDA-MB-435 melanoma it was 88.1%; in the assay with SW-620 colon, 94.5%; with MCF7 breast it was 90.7%; in the assay on HCT-116 colon, 98.4%. In addition, the growth with KM12 colon is 106%.

On to `O[C@H]1CO[C@H]2[C@@H]1OC[C@@H]2Oc1ccc(Nc2nc(Nc3ccc(F)c(Cl)c3)ncc2F)cc1Cl`, for which the growth in the assay with T-47D breast is 110%; in the assay on BT-549 breast, 105%; in the assay with MDA-MB-435 melanoma, 93.1%; with SW-620 colon, 98.2%; in the assay with MCF7 breast, 88.3%; with HCT-116 colon it was 105%. The growth in the assay with HCC-2998 colon was 101%; in the assay on KM12 colon, 108%.

Take `CCCc1cc(=O)oc2c3c(c4c(c12)OC(C)(C)C=C4)O[C@@H](C)[C@H](C)C3=O`: the growth in the assay on T-47D breast was 41.5%; with BT-549 breast it was 68.7%; in the assay on MDA-MB-435 melanoma, 96.2%; in the assay on SW-620 colon, 71.6%; with MCF7 breast it was 56.4%; with HCT-116 colon it was 35.8%. Further, the growth with KM12 colon was 70.4%.

For the molecule `COc1cccc(CCC2CCCN(c3cc(C)nc(N)n3)C2)c1` (centres undefined), the growth was 45.9% in the assay with T-47D breast; 39.1% with BT-549 breast; 0.575% (active) in the assay on MDA-MB-435 melanoma; 30.4% with SW-620 colon; 17.8% in the assay on MCF7 breast; 7.36% (active) with HCT-116 colon. In addition, the growth in the assay with KM12 colon is 20.5%.

For the molecule `CC(C)N(CCOC(=O)Nc1ccccc1Cl)C(C)C`, the growth is 107% in the assay with T-47D breast; 88.5% in the assay on BT-549 breast; 113% with MDA-MB-435 melanoma; 103% in the assay on SW-620 colon; 104% with MCF7 breast; 84.9% in the assay with HCT-116 colon. The growth in the assay on KM12 colon was 104%.

With `C=C1C(=O)O[C@H]2[C@H]1CC/C(COC(=O)/C=C\C(=O)NCc1ccc(Cn3c(=O)sn(-c4ccc(Cl)cc4)c3=O)cc1)=C\CC[C@@]1(C)O[C@@H]21`, the growth in the assay on T-47D breast was -44.1% (active); in the assay with BT-549 breast, -40.9% (active); in the assay with MDA-MB-435 melanoma it was -80.3% (active); in the assay with SW-620 colon it was -65.7% (active); with MCF7 breast, -52% (active); in the assay with HCT-116 colon, -66% (active). The growth with KM12 colon was -72.7% (active).

In the case of `OC(COc1cccc2ccccc12)CN1CCN(c2ccccc2)CC1` (centres undefined), the growth is 86.2% in the assay with T-47D breast; 95.3% in the assay with BT-549 breast; 88.2% in the assay with MDA-MB-435 melanoma; 102% with SW-620 colon; 96.4% in the assay with MCF7 breast; 86.9% in the assay with HCT-116 colon. In the assay with KM12 colon, the growth is 95.3%.

Turning to `CC1=NN(c2cccc(Cl)c2)C(=O)/C1=C\c1cn(CC(O)CN2CCCCC2)c2ccccc12` (centres undefined), the growth in the assay with T-47D breast is 83.3%; in the assay with BT-549 breast it was 96.1%; in the assay on MDA-MB-435 melanoma it was 1.51% (active); in the assay on SW-620 colon, 7.47% (active); in the assay on MCF7 breast, 41.1%; in the assay with HCT-116 colon, 10.2%. For the same molecule, the growth with KM12 colon is 29.7%.

`O=C(Nc1ccccc1Cl)OCCN1CCOCC1`: the growth in the assay with T-47D breast is 101%; in the assay with BT-549 breast, 72.2%; with MDA-MB-435 melanoma, 107%; with SW-620 colon it was 104%; in the assay on MCF7 breast, 105%; with HCT-116 colon, 73.8%. Besides, the growth with KM12 colon is 102%.

For the molecule `CCOc1cc(N)ccc1C(=O)NCCCN(CC)CC`, the growth in the assay with T-47D breast was 101%; with BT-549 breast, 98.8%; in the assay on MDA-MB-435 melanoma, 106%; in the assay on SW-620 colon, 101%; in the assay with MCF7 breast it was 96.4%; in the assay on HCT-116 colon, 98%. Further, the growth in the assay with KM12 colon was 106%.

Take `CC[C@]1(O)C[C@H]2CN(CCc3c([nH]c4ccccc34)[C@@](C(=O)OC)(c3cc4c(cc3OC)N(C=O)[C@H]3[C@@](O)(C(=O)OC)[C@H](OC(C)=O)[C@]5(CC)C=CCN6CC[C@]43[C@@H]65)C2)C1`: the growth in the assay on T-47D breast was 54.8%; with BT-549 breast it was -24.2% (active); in the assay on MDA-MB-435 melanoma it was -43.7% (active); with SW-620 colon, 15.5%; in the assay with MCF7 breast, 2.44% (active); with HCT-116 colon, -36.7% (active). The growth in the assay with KM12 colon is 5.78% (active).

On to `CC(C)c1ccc(C(=O)OC(=O)c2ccc(C(C)C)cc2)cc1`, for which the growth in the assay on T-47D breast was 95.3%; in the assay on BT-549 breast, 87.9%; in the assay on MDA-MB-435 melanoma, 97%; in the assay on SW-620 colon, 114%; with MCF7 breast, 98.1%; in the assay with HCT-116 colon, 97.4%. Further, in the assay with KM12 colon, the growth is 123%.

With `CC(C)(C)N1CC(OC(N)=O)C1`, the growth with T-47D breast is 93.3%; in the assay with BT-549 breast, 94.4%; with MDA-MB-435 melanoma, 96.5%; with SW-620 colon, 104%; in the assay with MCF7 breast, 102%; in the assay on HCT-116 colon, 99.4%. Moreover, the growth in the assay on KM12 colon is 108%.

For the molecule `COc1ccc(-c2c(N)n[nH]c2-c2ccccc2O)cc1OC`, the growth with T-47D breast is 70%; with BT-549 breast, -4.52% (active); with MDA-MB-435 melanoma it was 93.4%; in the assay with SW-620 colon it was 110%; with MCF7 breast, 96.5%; in the assay with HCC-2998 colon it was 107%. Further, the growth in the assay on KM12 colon was 107%.

`N=c1ccn2c(n1)OC1C(O)C(CO)OC12` (centres undefined): the growth in the assay on T-47D breast is 61%; with BT-549 breast, 44.9%; in the assay with MDA-MB-435 melanoma, 46.8%; in the assay on SW-620 colon, 41.5%; with MCF7 breast, 14.9%; in the assay with HCT-116 colon, 18.3%. Also, the growth in the assay with KM12 colon was 50.6%.

Turning to `C[N+](C)(C)CCOC(OCC[N+](C)(C)C)(c1ccccc1)c1ccccc1`, the growth was 106% in the assay on T-47D breast; 101% in the assay with BT-549 breast; 121% in the assay on MDA-MB-435 melanoma; 103% with SW-620 colon; 92.8% with MCF7 breast; 97% in the assay on HCC-2998 colon.

Turning to `C/C(=N\NC(N)=S)c1nc2ccc(Cl)cc2[nH]1`, the growth in the assay with T-47D breast is 40.5%; in the assay with BT-549 breast it was 74.9%; with MDA-MB-435 melanoma, 54.6%; with SW-620 colon it was 41.4%; in the assay on MCF7 breast it was 8.53% (active); with HCT-116 colon, 35.6%. In the assay with KM12 colon, the growth was 32.1%.
